Measured values reported in PubChem BioAssay (Tox21).
Inconclusive results are not listed. Active and inactive are the calls of the source. Unless noted, the call rests on the fitted dose curve.

What was measured:
[1] = Nuclear factor erythroid 2-related factor 2/antioxidant responsive element (Nrf2/ARE) small molecule agonists: qHTS cell viability counter screen in human keratinocytes (AID 1919968; active means well fitted curve in the direction sought with a large enough effect in the repeat runs; an effect the other way counts as inactive or inconclusive; further: nearly all actives have a fitted effect of over 55% in size)
Summary of the method: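 HaCaT ARE reporter line, 1,500 cells/well; 5 h settle, 37 C/5% CO2; cpd in DMSO pinned; 23 h exposure; CellTiter-Fluor, 1 h; fluorescence.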

[2] = Nuclear factor erythroid 2-related factor 2/antioxidant responsive element (Nrf2/ARE) small molecule agonists: luciferase reporter gene qHTS assay in human keratinocytes (AID 1919969); further: nearly all actives have a fitted effect of over 35% in size
[3] = biological target: Gonadotropin-releasing hormone receptor (Homo sapiens) (UniProt P30968); assay: Human gonadotropin-releasing hormone receptor (GnRHR) small molecule agonists, calcium flux assay in GnRHR-HEK293 cells (AID 1920063); further: nearly all actives have a fitted effect of over 35% in size
Summary of the method: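 GnRHR-HEK293, 1500 cells/well, 18 h 37 C/5% CO2; Ca dye 1 h 37 C; cpd pinned (DMSO), agonist mode; kinetic FL 480/540, 3 min, 1 s reads; 15 conc, n=3.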

[4] = biological target: KiSS-1 receptor (Homo sapiens) (UniProt Q969F8); assay: Human kisspeptin (KISS1R) small molecule agonists, calcium flux assay in KISS1R-HEK293 cells (AID 1920064; active means well fitted curve in the direction sought with a large enough effect in the repeat runs; an effect the other way counts as inactive or inconclusive)
Summary of the method: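 Stable human KISS1R HEK293 line; 18 h plating, 37 C/5% CO2; calcium dye 1 h 37 C; compound pin transfer; kinetic fluorescence Ex/Em 480/540, 3 min.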

[5] = G protein-coupled receptor (GPCR) small molecule agonists, calcium flux assay: HEK293 wild type cell line counter screen (AID 1920065)
Summary of the method: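 Kinetic fluorescence at Ex/Em 480/540, recorded every second over 3 min, served as the read-out after compound addition. Each compound was tested at 15 concentrations in triplicate on cells pre-loaded with calcium dye for 1 h.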

[6] = p53 small molecule agonists, cell-based qHTS assay with human liver microsomes (AID 1963577)
Summary of the method: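 Fluorescence of the beta-lactamase reporter in p53RE-bla cells, detected with LiveBLAzer substrate (2 h, room temperature, dark), served as the read-out after 16 h compound exposure at 37 C with human liver microsomes and NADPH, each 0.5 mg/mL final.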

[7] = p53 small molecule agonists, cell-based qHTS assay with rat liver microsomes (AID 1963578)
Summary of the method: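 Cells carrying a p53 response element–beta-lactamase reporter were plated and rested 5 h, then dosed with compound in DMSO plus rat liver microsomes and NADPH, each at 0.5 mg/mL final. After 16 h at 37 C, LiveBLAzer substrate was added for 2 h.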

[8] = p53 small molecule agonists, cell-based qHTS assay with rat liver microsomes: qHTS cell viability counter screen (AID 1963580); further: nearly all actives have a fitted effect of over 45% in size
Summary of the method: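 p53RE-bla HCT-116 cells were exposed 16 h at 37 C to compounds with rat liver microsomes (0.5 mg/mL) and NADPH (0.5 mg/mL). Viability was measured in the same wells as ATP content by CellTiter-Glo luminescence.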

[9] = p53 small molecule agonists, cell-based qHTS assay: qHTS cell viability counter screen (AID 1963581); further: nearly all actives have a fitted effect of over 45% in size
Summary of the method: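 HCT-116 p53RE-bla cells, 4,000/well, plated 5 h before compound pin transfer; 16 h at 37 C; bla substrate 2 h RT; then CellTiter-Glo, 30 min RT, luminescence.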

[10] = p53 small molecule agonists, cell-based qHTS assay (AID 1963582; active means well fitted activation curve with a large enough effect in the signal ratio in the repeat runs, not every such curve was filed as active; the % refers to the signal ratio)
Summary of the method: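 Reporter line: p53RE-bla. Pre-incubation 5 h, 37 C, 5% CO2; compound (DMSO, pin tool) 16 h, 37 C; B/G FRET substrate 2 h RT; fluorescence intensity read.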

[11] = biological target: 5-hydroxytryptamine receptor 2A (Homo sapiens) (UniProt P28223); assay: 5-hydroxytryptamine receptor 2A (HTR2A) small molecule antagonists, cell-based qHTS assay (AID 1963586); further: nearly all actives have a fitted effect of over 45% in size
Summary of the method: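 Antagonist-mode intracellular calcium assay: DOI (4 nM) added after 5 min compound pre-incubation at room temperature to dye-loaded HTR2A-CHO cells. Fluorescence followed for 3 min, sampled every second.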

[12] = biological target: 5-hydroxytryptamine receptor 2A (Homo sapiens) (UniProt P28223); assay: 5-hydroxytryptamine receptor 2A (HTR2A) small molecule agonists, cell-based qHTS assay (AID 1963587); further: nearly all actives have a fitted effect of over 30% in size
Summary of the method: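 CHO cells stably expressing human HTR2A, plated 18 h, loaded with calcium dye 1 h at 37 C. Agonist mode: compounds added and intracellular calcium fluorescence recorded kinetically for 2 min at 1 sec intervals.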

[13] = biological target: Muscarinic acetylcholine receptor M1 (Homo sapiens) (UniProt P11229); assay: Cholinergic receptor muscarinic 1 (CHRM1) small molecule antagonists, cell-based qHTS assay (AID 1963588); further: nearly all actives have a fitted effect of over 40% in size
Summary of the method: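 CHRM1-CHO calcium-flux assay, antagonist mode. Cells were seeded 18 h, dye-loaded 1 h at 37 C and given compound for 5 min at RT, then acetylcholine was added at 50nM. FDSS fluorescence was read 3 min; 15 concentrations, three runs.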

[14] = biological target: Muscarinic acetylcholine receptor M1 (Homo sapiens) (UniProt P11229); assay: Cholinergic receptor muscarinic 1 (CHRM1) small molecule agonists, cell-based qHTS assay (AID 1963589); further: nearly all actives have a fitted effect of over 35% in size
Summary of the method: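 Human M1 in stable CHO line; 18 h plating, 1 h dye load 37 C; cpd added (agonist mode); Ca2+ fluorescence kinetic read, 1 s intervals; 15 conc, 3 runs.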

[15] = cAMP Responsive Elements (CRE) small molecule agonists, cell-based qHTS assay (AID 1963590)
Summary of the method: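 HEK 293T CRE-bla, 2,000 cells/well, 18 h preincubation 37 C/5% CO2; cpds (DMSO) pinned, 3 h; LiveBLAzer B/G FRET substrate, 2 h RT.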

[16] = cAMP Responsive Elements (CRE) small molecule antagonists, cell-based qHTS assay (AID 1963591; active means well fitted inhibition curve with a large enough effect in the signal ratio in the repeat runs, not every such curve was filed as active; the % refers to the signal ratio)
Summary of the method: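 Beta-lactamase reporter read by FRET substrate (LiveBLAzer B/G) after 2 h at room temperature. CRE-bla HEK293T cells had received compound plus 0.25 uM (final) NKH477 for 3 h at 37 °C.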

[17] = biological target: Beta-2 adrenergic receptor (Homo sapiens) (UniProt P07550); assay: Adrenergic beta2 receptor (ADRB2) small molecule antagonists, cell-based qHTS assay (AID 1963592); further: series mostly up to about 92 µM; nearly all actives have a fitted effect of over 50% in size
Summary of the method: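 Cells (CHO, stable ADRB2 overexpression) incubated 18-20hr at 37C; compounds added from DMSO; agonist mix (1nM isoproterenol, 100uM IBMX, 25uM Ro-20-1724) added; 0.5hr RT; d2-cAMP and anti-cAMP-cryptate added; 1hr RT; 665/615 nm read.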

[18] = biological target: D(2) dopamine receptor (Homo sapiens) (UniProt P14416); assay: Dopamine D2 receptor (DRD2) small molecule agonists, cell-based qHTS assay (AID 1963594); further: nearly all actives have a fitted effect of over 35% in size
Summary of the method: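 HEK293 cells stably expressing human DRD2, pre-treated with PDE inhibitor Ro20-1724 (0.1 mM final) and compound 10 min at room temperature, then stimulated with NKH477 (200nM […]) for 30 min. cAMP read by HTRF (665/620 nm).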

[19] = biological target: D(2) dopamine receptor (Homo sapiens) (UniProt P14416); assay: Dopamine D2 receptor (DRD2) small molecule antagonists, cell-based qHTS assay (AID 1963595; active means well fitted inhibition curve with a large enough effect in the signal ratio in the repeat runs, with a control signal flat; the % refers to the signal ratio)
Summary of the method: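 HEK293 cells stably expressing DRD2 were preincubated with 0.1 mM Ro20-1724, then with compound for 10 min at room temperature. Cells were stimulated with 200 nM NKH477 plus 12 nM quinpirole for 30 min, and cAMP was read by HTRF.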

[20] = p53 small molecule agonists, cell-based qHTS assay with human liver microsomes: qHTS cell viability counter screen (AID 1963579); further: nearly all actives have a fitted effect of over 45% in size
Summary of the method: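 Cytotoxicity counter screen: p53RE-bla, 4,000 cells/well; 5 h settle, 37 C/5% CO2; cpd + HLM 0.5 mg/mL + NADPH 0.5 mg/mL (final); 16 h, 37 C; CellTiter-Glo, 30 min RT, luminescence.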
On the % scale 0 is the no-effect control and ±100 the full control effect.

Sequence of Muscarinic acetylcholine receptor M1 (Homo sapiens) (P11229 whole entry, looked up): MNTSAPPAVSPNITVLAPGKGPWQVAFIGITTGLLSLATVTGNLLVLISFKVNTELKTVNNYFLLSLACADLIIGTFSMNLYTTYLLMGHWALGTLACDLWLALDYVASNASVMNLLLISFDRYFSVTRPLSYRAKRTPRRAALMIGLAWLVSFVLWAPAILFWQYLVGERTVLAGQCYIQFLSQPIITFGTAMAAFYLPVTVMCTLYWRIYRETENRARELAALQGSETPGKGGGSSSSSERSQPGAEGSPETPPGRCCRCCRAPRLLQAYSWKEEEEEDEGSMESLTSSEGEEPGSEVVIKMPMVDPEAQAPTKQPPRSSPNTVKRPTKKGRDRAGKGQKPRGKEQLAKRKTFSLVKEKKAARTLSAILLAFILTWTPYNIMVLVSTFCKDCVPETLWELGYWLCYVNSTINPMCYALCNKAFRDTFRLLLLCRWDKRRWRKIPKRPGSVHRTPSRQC
Sequence of 5-hydroxytryptamine receptor 2A (Homo sapiens) (P28223 whole entry, looked up): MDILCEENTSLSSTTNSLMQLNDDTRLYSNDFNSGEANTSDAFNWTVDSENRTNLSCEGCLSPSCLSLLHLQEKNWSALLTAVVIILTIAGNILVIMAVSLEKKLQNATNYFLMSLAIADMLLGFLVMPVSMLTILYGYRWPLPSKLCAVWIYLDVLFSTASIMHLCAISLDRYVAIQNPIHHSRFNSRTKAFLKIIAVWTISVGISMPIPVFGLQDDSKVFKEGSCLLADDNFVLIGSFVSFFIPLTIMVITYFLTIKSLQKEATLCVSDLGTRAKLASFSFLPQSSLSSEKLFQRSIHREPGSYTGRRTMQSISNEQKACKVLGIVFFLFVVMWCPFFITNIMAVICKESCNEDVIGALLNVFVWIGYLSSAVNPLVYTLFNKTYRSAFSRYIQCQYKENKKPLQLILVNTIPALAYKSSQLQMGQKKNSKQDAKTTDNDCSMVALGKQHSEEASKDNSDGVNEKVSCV
Sequence of D(2) dopamine receptor (Homo sapiens) (P14416 whole entry, looked up): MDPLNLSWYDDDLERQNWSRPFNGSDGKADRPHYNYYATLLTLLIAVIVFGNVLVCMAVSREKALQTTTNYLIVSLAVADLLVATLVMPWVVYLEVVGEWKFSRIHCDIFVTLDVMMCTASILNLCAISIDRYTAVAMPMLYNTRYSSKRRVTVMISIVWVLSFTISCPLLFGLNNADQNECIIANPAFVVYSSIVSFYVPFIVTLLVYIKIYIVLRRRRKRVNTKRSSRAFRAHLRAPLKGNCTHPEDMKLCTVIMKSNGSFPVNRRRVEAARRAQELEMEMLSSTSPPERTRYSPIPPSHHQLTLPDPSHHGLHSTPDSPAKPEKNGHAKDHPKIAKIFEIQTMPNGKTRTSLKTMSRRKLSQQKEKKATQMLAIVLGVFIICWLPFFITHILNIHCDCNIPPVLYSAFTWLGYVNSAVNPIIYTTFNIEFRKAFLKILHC
Sequence of KiSS-1 receptor (Homo sapiens) (Q969F8 whole entry, looked up): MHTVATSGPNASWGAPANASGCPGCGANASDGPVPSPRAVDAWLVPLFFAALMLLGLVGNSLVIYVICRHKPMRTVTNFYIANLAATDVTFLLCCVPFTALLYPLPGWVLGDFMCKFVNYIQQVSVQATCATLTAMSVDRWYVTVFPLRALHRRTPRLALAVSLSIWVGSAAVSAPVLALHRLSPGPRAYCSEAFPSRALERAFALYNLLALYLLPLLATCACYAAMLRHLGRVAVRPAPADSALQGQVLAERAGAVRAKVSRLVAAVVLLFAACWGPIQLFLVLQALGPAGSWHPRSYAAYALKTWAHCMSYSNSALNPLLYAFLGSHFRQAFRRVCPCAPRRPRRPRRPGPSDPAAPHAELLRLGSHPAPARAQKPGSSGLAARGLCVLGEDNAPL
Sequence of Beta-2 adrenergic receptor (Homo sapiens) (P07550 whole entry, looked up): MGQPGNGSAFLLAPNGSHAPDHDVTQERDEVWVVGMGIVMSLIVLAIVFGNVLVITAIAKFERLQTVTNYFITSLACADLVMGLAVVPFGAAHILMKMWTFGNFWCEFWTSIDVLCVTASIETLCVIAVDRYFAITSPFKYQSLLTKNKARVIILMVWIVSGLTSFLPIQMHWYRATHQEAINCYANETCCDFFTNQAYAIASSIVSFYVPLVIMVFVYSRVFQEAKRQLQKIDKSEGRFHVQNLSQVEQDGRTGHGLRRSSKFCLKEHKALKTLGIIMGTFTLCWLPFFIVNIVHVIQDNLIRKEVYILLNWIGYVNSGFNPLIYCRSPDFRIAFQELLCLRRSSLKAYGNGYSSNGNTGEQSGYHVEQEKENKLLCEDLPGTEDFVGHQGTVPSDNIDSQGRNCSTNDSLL
Sequence of Gonadotropin-releasing hormone receptor (Homo sapiens) (P30968 whole entry, looked up): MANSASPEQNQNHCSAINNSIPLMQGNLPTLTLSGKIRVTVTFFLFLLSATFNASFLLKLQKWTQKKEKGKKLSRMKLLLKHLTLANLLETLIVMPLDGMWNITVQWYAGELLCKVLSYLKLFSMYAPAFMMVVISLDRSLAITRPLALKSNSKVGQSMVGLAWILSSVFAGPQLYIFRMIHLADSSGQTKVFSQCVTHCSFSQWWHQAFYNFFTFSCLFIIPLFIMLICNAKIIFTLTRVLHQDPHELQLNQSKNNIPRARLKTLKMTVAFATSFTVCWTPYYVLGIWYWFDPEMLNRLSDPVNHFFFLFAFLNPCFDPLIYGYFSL

CCC(C)S (stereo not drawn)
inactive: activity change, negative = cytotoxicity [1] -0.322% [at 3.27 µM] | activity, positive = activation [2] -3.8% [at 3.27 µM] | activity change [3] -0.606% [at 2.04 µM, stronger effect = higher value] | activation [4] 1.34% [at 2.72 µM] | activation [5] 0.0986% [at 2.04 µM] | activation [6] 0.369% [at 2.33 µM] | activation [7] 1.35% [at 2.33 µM] | activity change, negative = cytotoxicity [8] 2.16% [at 2.33 µM] | activity change, negative = cytotoxicity [9] 10.6% [at 2.33 µM] | activation [10] -0.925% [at 2.33 µM] | activity, negative = inhibition [11] 36.9% [at 2.12 µM] | activation [12] 0.646% [at 2.65 µM] | activity, negative = inhibition [13] 18.7% [at 2.17 µM] | activation [14] 0.317% [at 2.72 µM] | activation [15] -0.121% [at 3.27 µM] | activity change, negative = inhibition [16] -3.11% [at 3.27 µM] | activity change, negative = inhibition [17] -1.77% [at 3.27 µM] | activation [18] 5.57% [at 3.27 µM] | activity change, negative = inhibition [19] 2.46% [at 3.28 µM]

C=CC(=O)OCCCCCC
inactive: Potency [1] | Potency [2] | Potency [3] | Potency [4] | Potency [5] | Potency [6] | Potency [7] | Potency [8] | Potency [10] | Potency [11] | Potency [12] | Potency [13] | Potency [14] | Potency [16] | Potency [17] | Potency [18] | Potency [19]

CC1=CC[C@H](CC=O)C1(C)C
inactive: Potency [1] | Potency [2] | Potency [3] | Potency [4] | Potency [5] | Potency [6] | Potency [20] | Potency [8] | Potency [9] | Potency [10] | Potency [11] | Potency [12] | Potency [13] | Potency [14] | Potency [15] | Potency [16] | Potency [17] | Potency [18]

CNC(=O)[C@H]1O[C@@H](n2cnc3c(NCc4cc(Cl)ccc4OCc4cc(C)no4)ncnc32)[C@H](O)[C@@H]1N
inactive: Potency [1] | Potency [2] | Potency [3] | Potency [4] | Potency [5] | Potency [6] | Potency [7] | Potency [8] | Potency [9] | Potency [10] | Potency [11] | Potency [12] | Potency [13] | Potency [14] | Potency [15] | Potency [16] | Potency [17] | Potency [18] | Potency [19]
